PubChem BioAssay (NCI)
Compounds without any hit were thinned out: in the full panel of roughly 83,000, 20% have a hit.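 Compound tested at a single concentration for 48 hours in 96-well plates; a percent growth value below 10 was scored as active.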 A number with no mark means an inactive call. Active and inactive are the calls of the source.

Key:
Test in all cases: NCI-60 one-dose screen, 48 h (100 = growth as untreated, 0 = no growth, -100 = all killed)
Conditions in all cases: 10 µM unless noted
RPMI-8226 leukemia = system: RPMI-8226 leukemia
OVCAR-8 ovarian = system: OVCAR-8 ovarian
OVCAR-5 ovarian = system: OVCAR-5 ovarian
OVCAR-4 ovarian = system: OVCAR-4 ovarian
SK-OV-3 ovarian = system: SK-OV-3 ovarian
IGROV1 ovarian = system: IGROV1 ovarian
OVCAR-3 ovarian = system: OVCAR-3 ovarian
HS 578T breast = system: HS 578T breast
NCI/ADR-RES ovarian = system: NCI/ADR-RES ovarian
T-47D breast = system: T-47D breast
BT-549 breast = system: BT-549 breast
MDA-MB-435 melanoma = system: MDA-MB-435 melanoma
SW-620 colon = system: SW-620 colon
MCF7 breast = system: MCF7 breast
HCT-116 colon = system: HCT-116 colon
HCC-2998 colon = system: HCC-2998 colon
KM12 colon = system: KM12 colon

| SMILES | growth (RPMI-8226 leukemia) | growth (OVCAR-8 ovarian) | growth (OVCAR-5 ovarian) | growth (OVCAR-4 ovarian) | growth (SK-OV-3 ovarian) | growth (IGROV1 ovarian) | growth (OVCAR-3 ovarian) | growth (HS 578T breast) | growth (NCI/ADR-RES ovarian) | growth (T-47D breast) | growth (BT-549 breast) | growth (MDA-MB-435 melanoma) | growth (SW-620 colon) | growth (MCF7 breast) | growth (HCT-116 colon) | growth (HCC-2998 colon) | growth (KM12 colon) |
| --- | --- | --- | --- | --- | --- | --- | --- | --- | --- | --- | --- | --- | --- | --- | --- | --- | --- |
| COc1ccc(-c2nn(-c3ccccc3)cc2/C=C2\SC(=O)NC2=O)cc1 | 78.7% | 101% | 99.4% | 89.5% | 93.3% | 103% | 110% | 106% | 106% | 85.9% | 101% | 108% | 107% | 85.2% | 95.1% | 109% | 98.1% |
| CC(C)(C)c1nn(-c2ccccc2)c2c1CC1(CN2Cc2ccc3c(c2)OCO3)C(=O)c2ccccc2C1=O | 85.8% | 89.2% | 105% | 123% | 115% | 96.6% | 123% | 120% | 101% | 94.6% | 101% | 106% | 101% | 97.9% | 88.9% | 96.9% | 105% |
| C=C1CCC2C3(C)COC(c4ccc(OC)cc4Br)OC3CCC2(C)C1/C=C/C1=CCOC1=O (stereo not drawn) | 7.47% (active) | 79.3% | 98.3% | 67.9% | 97.5% | 79.8% | 80.8% | 94.7% | 68.6% | 41.3% | 73.8% | 93.7% | 84% | 60.7% | 53.9% | 57.9% | 83.4% |
| Oc1ccc(Nc2nccc(-c3ccc4ccccc4c3)n2)cc1 | 18.3% | 31.6% | 66.9% | 65.5% | 57.4% | 36.3% | 34.3% | 42.8% | 14.7% | 48.7% | 48.2% | 8.01% (active) | 31.8% | 20.2% | 23.2% | 60.4% | 27.4% |
| Nc1cc(-c2nc3sccn3c2-c2ccnc(NCCCNS(=O)(=O)c3ccc(F)cc3)n2)ccc1F | 23% | 46.5% | 61% | 55.2% | 73.6% | 39.9% | 79.4% | 77.4% | 47.7% | 15.4% | 52.2% | 22.9% | 54.7% | 37.4% | 36.8% | 90.3% | 59.7% |
| CN(C)C(=O)c1cc2cnc(Nc3ccc(-c4csc5c(=O)cc(N6CCNCC6)oc45)cc3)nc2n1C1CCCC1 | -22.9% (active) | 20.7% | 22.9% | 29.7% | 32.2% | 15.6% | 20.6% | 11.4% | 77.5% | 52.1% | 46.2% | 38.2% | 0.864% (active) | 3.93% (active) | 4.23% (active) | -0.6% (active) | 13.8% |
| CN(C)CC(=O)Nc1ccc(Cn2nnc3c2C(=O)c2nnn(Cc4ccc(NC(=O)CN(C)C)cc4)c2C3=O)cc1 | -34% (active) | -31.6% (active) | -35.7% (active) | -94.9% (active) | -44% (active) | -74.4% (active) | -59.1% (active) | 7.7% (active) | 88.6% | -51.7% (active) | -89.7% (active) | -87.5% (active) | -27.3% (active) | -61.6% (active) | -87.7% (active) | -51.2% (active) | -54.6% (active) |
| Cc1nn(-c2ccccc2)c2nc(C)n(-c3ccc(Br)cc3)c(=O)c12 | 9.81% (active) | 25.9% | 36.3% | 40.1% | 41.7% | 30.6% | -31.7% (active) | 15% | 3.19% (active) | 23.4% | 50.7% | -5.13% (active) | 22.6% | 13.4% | 15.7% | 32.6% | 43.1% |
| CN1CCN(c2ccc3nc(-c4ccc5nc(-c6ccc(OCCC(C)(C)C)cc6)[nH]c5c4)[nH]c3c2)CC1 | -50.1% (active) | -48.9% (active) | -2.35% (active) | 81.2% | 88.8% | 77.7% | -83.6% (active) | 52.1% | 88% | 73.4% | 72.4% | -37.8% (active) | -82.6% (active) | -61.3% (active) | -95% (active) | -64.6% (active) | -60.6% (active) |
| CC(C)CC(CC1=CCC2CC1C2(C)C)C1=C(O)C(C)(C)C(=O)C(C)(C)C1=O (stereo not drawn) | -26.4% (active) | 5.12% (active) | 22.7% | 32.5% | -12.6% (active) | 39% | 16.2% | 6.67% (active) | 7.18% (active) | 4.63% (active) | -6.03% (active) | 11% | 14.2% | 7.94% (active) | 6.3% (active) | 17.6% | 9.6% (active) |
| C[C@@H]1CC[C@@H]2[C@@H]1[C@H](OC(=O)/C=C/c1ccccc1)[C@]1(C3CCCCC3)C[C@@H](OC(=O)CO)[C@@]2(C)O1 | 44.9% | 45.2% | 96% | 74.8% | 81.4% | 81.3% | 75.1% | -22.4% (active) | 51.1% | 42.8% | 0.688% (active) | 87.9% | 77.6% | 38.3% | 52% | 78% | 69.1% |
| O=S(=O)(Nc1ccc(Cl)cc1Cl)c1ccc(-c2cnc(C3CC3)o2)cc1 | 21.6% | 26.5% | 40.2% | 52.6% | 41.6% | 29.2% | -17.8% (active) | 9.44% (active) | 0.514% (active) | 33.9% | 47% | -5.62% (active) | 21% | 15.3% | 24.9% | 39.3% | 33.3% |
| COc1ccc(C(=O)/C=C/c2c[n+](=O)c3ccc(F)cc3n2[O-])cc1 | 109% | 83.5% | 97.2% | 106% | 106% | 133% | 102% | 102% | 101% | 93.1% | 103% | 119% | 109% | 98.9% | 103% | 104% | 113% |
| O=S(=O)(Nc1ccc(F)c(Cl)c1)c1ccc(-c2cnc(C3CC3)o2)cc1 | 19.3% | 21.7% | 34.4% | 39.1% | 35.1% | 27.3% | -8.13% (active) | 11.3% | -17% (active) | 27.4% | 36.3% | 2.08% (active) | 17.3% | 15.5% | 19.7% | 32% | 30.8% |
| COc1ccc(C(=O)/C=C/c2cc3ccccc3[nH]c2=O)cc1 | 15.3% | 20.4% | 52.2% | 58.6% | 53% | 50.5% | -19% (active) | 53.6% | -5.27% (active) | 33.8% | 21.3% | 29.9% | -21% (active) | 15% | 8.02% (active) | – | -32% (active) |
| CS(=O)(=O)c1c(Nc2ccccc2)n[nH]c1N | 97.8% | 105% | 102% | 117% | 103% | 112% | 121% | 118% | 104% | 104% | 89.1% | 107% | 112% | 101% | 103% | – | 118% |
| CCCCCCCCCCCCCCCCCCSC1=CC(=O)C(OC)=C(OC)C1=O | 40.8% | 86.2% | 94.3% | 109% | 95.7% | 106% | 98.2% | 90.9% | 91.7% | 87.9% | 111% | 68.2% | 81.5% | 96.8% | 97.9% | – | 94.4% |
| CCOC(=O)/C=C/c1ccc(C(=O)OCC)[nH]1 | 75.4% | 62.9% | 75.5% | 108% | 84.8% | 42.4% | 22.6% | 74% | 8.24% (active) | 34.9% | 88.2% | -39.5% (active) | 19.2% | 25.7% | 26.3% | 44.1% | 26.6% |
